Rows were chosen to be rich in hits. Some 7.3% of all compounds tested hit in one or more screens of this group.
SMN2 splice enh = SMN2 splice variant enhancement; Potency, µM (highest dose often 46.1 µM), most hits filed as activators; AID 1458; HEK293 SMN2-luciferase splicing reporter, luminescence, 30-36 h; actives 2.8% (n = 210,000); also: nearly all actives have a fitted effect of over 55% in size
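qHTS luciferase splicing reporter: luminescence rises when SMN2 exon 7 is included in transfected HEK293 cells. Compound exposure lasted 30-36 h at 37C, with 4.5 mM final sodium butyrate as control, followed by a ONE-Glo read.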
FLuc counter = firefly luciferase modulation, counter-screen for miR-21 project; P08659; AID 588342; purified FLuc, Km substrates, luminescence inhibition; actives 6.9% (n = 360,000); Potency, µM (top dose mostly 57.5 µM), hits mostly inhibitors; also: nearly all actives have a fitted effect of over 55% in size
Target sequence (P08659 whole entry, looked up): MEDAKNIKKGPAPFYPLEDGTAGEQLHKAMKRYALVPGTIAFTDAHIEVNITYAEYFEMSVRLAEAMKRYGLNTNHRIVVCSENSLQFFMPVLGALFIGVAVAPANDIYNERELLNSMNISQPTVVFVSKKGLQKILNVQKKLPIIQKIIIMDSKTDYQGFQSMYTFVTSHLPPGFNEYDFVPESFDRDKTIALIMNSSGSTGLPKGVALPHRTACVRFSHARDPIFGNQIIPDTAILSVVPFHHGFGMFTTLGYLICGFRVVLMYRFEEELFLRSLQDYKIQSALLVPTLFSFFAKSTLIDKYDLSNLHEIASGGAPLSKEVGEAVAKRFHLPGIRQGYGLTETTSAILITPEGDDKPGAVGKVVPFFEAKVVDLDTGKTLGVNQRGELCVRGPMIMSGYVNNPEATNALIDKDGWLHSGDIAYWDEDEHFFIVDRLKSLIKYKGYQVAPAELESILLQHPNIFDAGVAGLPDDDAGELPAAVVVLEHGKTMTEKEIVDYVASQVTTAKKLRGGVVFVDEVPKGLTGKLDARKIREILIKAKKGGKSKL
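Purified P. pyralis luciferase, 10 nM final, with Km-level 10 uM D-luciferin and 10 uM ATP in 50 mM Tris acetate pH 7.5, 10 mM Mg acetate, 0.01% Tween-20, 0.05% BSA; 6-point qHTS titration about 60 µM downward; luminescence read.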
ELG1 genotoxic = induces genotoxicity in HEK293T cells with luciferase-tagged ELG1; HEK293T ELG1-luciferase reporter, luminescence, 16 h; Potency, µM (series often up to 46 µM), usual class: activators; actives 1.3% (n = 330,000); also: nearly all actives have a fitted effect of over 60% in size
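Step 1: seed 2,000 HEK293T ELG1-luciferase cells per well. Step 2: add compound or DMSO, incubate 16 hr at 37 °C. Step 3: ONE-Glo, 30 min at room temperature, read luminescence.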
NPC1 prom act = NPC1 promoter activation. Huh7 NPC1 promoter luciferase reporter, 24 h. Potency, µM (top dose mostly 9.22 µM), usual class: activators. actives 2.4% (n = 320,000). AID 485313; also: nearly all actives have a fitted effect of over 60% in size
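Luminescence from an NPC1 promoter-driven luciferase reporter in stably transfected Huh7 cells was measured after 24 h compound treatment at 37 °C, followed by 10 min ambient incubation with luciferase detection reagent.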
Rab9 prom act = activators of Rab9 promoter; Huh7 Rab9 promoter-luciferase reporter, luminescence, 24 h; Potency, µM (titrated, usually from 9.22 µM), hits mostly activators; actives 2.8% (n = 320,000); AID 485297; also: nearly all actives have a fitted effect of over 60% in size
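Cell-based reporter: Huh7 stable for Rab9 promoter-driven luciferase, plated in reduced-serum medium with 10% FBS at 1500 cells/well, compound-treated 24 h at 37 °C, luminescence read after 10 min reagent.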
Luc counter = counter-screen: inhibitors of Kinase-Glo firefly luciferase. Q27757. Kinase-Glo luciferase, ATP luminescence, 8 min. Potency, µM (doses to about 38.3 µM), usual class: inhibitors. actives 0.28% (n = 200,000). AID 1379; also: nearly all actives have a fitted effect of over 60% in size
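Kinase-Glo luciferase light output from ATP and luciferin was measured with 10 uM ATP, within the enzyme's linear range. Buffer: 50 mM imidazole pH 7.2, 50 mM KCl, 7 mM MgCl2, 0.01% Tween 20, 0.05% BSA; luminescence read after 8 min at ambient temperature.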
A number is an active result; [ ] = remark or other dose. Calls follow the shape of the dose curve; as a rule, active = well fitted curve in the direction sought with a large enough effect; inconclusive = small, poorly fitted or top-dose-only effect, or another doubt; inactive = no such curve, though single readings can be large; an effect the other way counts as inactive or inconclusive.

`CN(C)C(=O)Oc1ccc(-c2cn3cc(C(F)(F)F)ccc3n2)cc1` gave SMN2 splice enh inconclusive, FLuc counter 3µM, ELG1 genotoxic inactive, NPC1 prom act inconclusive, Rab9 prom act inactive and Luc counter inactive.
NC1=NC([S][Hg][c]2ccc(N)cc2)c2ncn([C@@H]3O[C@H](CO)[C@@H](O)[C@@H]3O)c2N1 (some centres undefined) was read as SMN2 splice enh inactive[9.22 µM] and Luc counter inconclusive.
Screening S=c1[nH]nc(-c2ccc3ccccc3n2)n1-c1ccc2c(c1)OCCO2 returned FLuc counter inconclusive, ELG1 genotoxic inactive, NPC1 prom act inactive and Rab9 prom act inactive.
Nc1c2c(nc3ccccc13)CCN(Cc1ccccc1)C2 was read as FLuc counter 23.9µM, ELG1 genotoxic inactive, NPC1 prom act inactive and Rab9 prom act inactive.
For COc1ccccc1N(CC(=O)NC1CCCCC1)C(=O)c1cnn(C(C)C)c1 the results were SMN2 splice enh inactive, FLuc counter inactive, ELG1 genotoxic inactive, NPC1 prom act inactive, Rab9 prom act inactive and Luc counter inactive.
NCCc1c[nH]c2ccc(OC(=O)C(=O)O)cc12 was read as SMN2 splice enh inactive[9.22 µM] and Luc counter inactive[7.66 µM].
`O=C1NC(=O)C(=Cc2ccc(N3CCN(C(=O)c4ccccc4)CC3)c([N+](=O)[O-])c2)C(=O)N1` gave FLuc counter 21.3µM, ELG1 genotoxic inactive, NPC1 prom act inactive and Rab9 prom act inactive.
`COc1ccc(-c2coc3cc(OC(=O)N4CCOCC4)ccc3c2=O)cc1` gave FLuc counter 24µM, ELG1 genotoxic inactive, NPC1 prom act inactive and Rab9 prom act inconclusive.
Screening COc1ccc(-c2cc(C(=O)N3CCC4(CC3)OCCO4)c3ccccc3n2)cc1 returned FLuc counter 2.1µM, ELG1 genotoxic inactive, NPC1 prom act inactive and Rab9 prom act inconclusive.
`Cc1c(C(c2ccc(Br)cc2)c2c(O)c3ccccc3oc2=O)c(=O)n(-c2ccccc2)n1C` (centres undefined) gave SMN2 splice enh inactive, FLuc counter 12µM, ELG1 genotoxic inactive, NPC1 prom act inactive, Rab9 prom act inactive and Luc counter inactive.
`O=C(O)c1cc[c]([Hg][Cl])cc1` gave SMN2 splice enh inactive, FLuc counter 6.7µM, ELG1 genotoxic inactive, NPC1 prom act inactive, Rab9 prom act inactive and Luc counter inconclusive.
Clc1ccc(Cl)c(Cl)c1 was read as SMN2 splice enh inactive.
Screening Cc1cccc(N2C(=O)NC(=O)/C(=C/c3ccc(-c4ccc(C(=O)O)c(Cl)c4)o3)C2=O)c1 returned SMN2 splice enh inactive, FLuc counter 6µM, ELG1 genotoxic inactive, NPC1 prom act inactive, Rab9 prom act inactive and Luc counter inactive.
For c1nc(N2CC2)c2cnn([C@@H]3CCCCO3)c2n1 the results were SMN2 splice enh inactive[9.22 µM] and Luc counter inactive[7.66 µM].
Screening Nc1c(C(=O)Nc2cccc(Br)c2)sc2nc3c(cc12)N1CCC3CC1 returned SMN2 splice enh inactive and FLuc counter 12µM.
Screening COc1ccc(-n2nc(C(=O)NCC(=O)N3CCC4(CC3)OCCO4)c3ccccc3c2=O)cc1Cl returned FLuc counter 1.2µM, ELG1 genotoxic inactive, NPC1 prom act inconclusive and Rab9 prom act inconclusive.
`O=C(Nc1ccc2c(c1)OCO2)c1cn(Cc2ccc(F)cc2)nn1` gave SMN2 splice enh inactive, FLuc counter inconclusive, ELG1 genotoxic inactive, NPC1 prom act inactive, Rab9 prom act inactive and Luc counter inactive.
For Cc1ccc(C(=O)Nc2nc3ccccc3n2CCN2CCCC2)cc1 the results were FLuc counter 11µM, ELG1 genotoxic 4.6µM, NPC1 prom act inactive and Rab9 prom act inconclusive.
Cc1nc2ccc(OC(=O)c3ccccc3)cc2s1 was read as FLuc counter 8.49µM, ELG1 genotoxic inactive, NPC1 prom act inactive and Rab9 prom act inactive.
Screening C[C@]1(O)CC[C@H]2[C@@H]3[C@@H](O)CC4=CC(=O)CC[C@@]4(C)[C@H]3CC[C@]21C returned SMN2 splice enh inactive[9.22 µM] and Luc counter inactive[7.66 µM].
